Here are results for 36 molecules from the antibiotic and cytotoxicity screens of Wong et al. (2023).

The whole screen tested about 39,000 compounds, of which about 1,500 (3.8%) were called active. The entries come from a sample that favours actives as a whole.

The test system of the assay is HSkMC (human skeletal muscle cells). Briefly: cytotoxicity call (relative viability < 0.9). The conditions noted are these: 10 µM.
Turning to `CCOC(=O)C1=C(C)NC(C)=C(C(=O)OC)C1c1cccc([N+](=O)[O-])c1` (stereo unspecified), the cytotoxicity call was “inactive”.
Take `COc1ccc(S(=O)(=O)N(C)C[C@H]2Oc3ccc(NC(=O)Cn4cnnn4)cc3CC(=O)N([C@@H](C)CO)C[C@@H]2C)cc1`: the cytotoxicity call is “inactive”.
Next, `C[C@@H]1CN([C@@H](C)CO)C(=O)c2cc(C#CCN(C)C)cnc2O[C@H]1CN(C)S(C)(=O)=O`: “inactive”.
`COc1ccc(CCN(C)CCCOc2ccc(S(=O)(=O)c3c(C(C)C)cn4ccccc34)cc2)cc1OC`: the cytotoxicity call is “active”.
Next, `CC(C)NC(=O)Nc1ccc2c(c1)C(=O)N([C@H](C)CO)C[C@H](C)[C@@H](CN(C)S(C)(=O)=O)OCCCC[C@@H](C)O2`: “inactive”.
Next, `COc1ccc(CN(C)C[C@H]2Oc3ccc(NC(=O)CCN4CCOCC4)cc3CC(=O)N([C@@H](C)CO)C[C@@H]2C)cc1`: “inactive”; `COc1ccc2c3c([nH]c2c1)[C@@H](CO)N(C[C@]13CCN(CC1)Cc1cc(on1)-c1ccccc1)C(=O)Nc1ccc(cc1)F`: “active”; `C[C@@H]1CN([C@H](C)CO)C(=O)c2cccc(NC(=O)c3ccc(-c4nccs4)cc3)c2O[C@H]1CN(C)Cc1ccc(Cl)c(Cl)c1`: “inactive”.
As for `NC(=O)c1c(Cl)ncc2c1NCC2`, the cytotoxicity call is “inactive”.
Next, `O=C1O[C@@H](c2ccccc2)[C@@H](c2ccccc2)N2[C@@H](c3ccc(O)cc3)[C@]3(C(=O)Nc4ccc(C#CC5(O)CCCCCC5)cc43)[C@@H](C(=O)N3CCCCCCC3)[C@H]12`: “inactive”.
Next, `O=C(C[C@@H]1C[C@H]2c3cc(NS(=O)(=O)c4ccc(F)cc4)ccc3O[C@H]2[C@@H](CO)O1)NC1CCCCC1`: “inactive”; `Cc1noc(C)c1S(=O)(=O)Nc1ccc2c(c1)C(=O)N([C@H](C)CO)C[C@H](C)[C@@H](CN(C)Cc1ccc(Oc3ccccc3)cc1)O2`: “inactive”; `CCC(=O)N1C[C@]2(C1)CN([C@@H](CO)c1[nH]c3cc(ccc3c12)OC)S(=O)(=O)C`: “inactive”.
Turning to `C[C@H]1CN([C@@H](C)CO)C(=O)c2cc(NC(=O)Nc3ccc(F)cc3)ccc2O[C@H]1CN(C)CC1CCCCC1`, the cytotoxicity call was “inactive”.
Regarding `C[C@@H]1CN([C@H](C)CO)C(=O)Cc2cc(NC(=O)Nc3ccccc3)ccc2O[C@@H]1CN(C)C(=O)Nc1cccc2ccccc12`, the cytotoxicity call is “inactive”.
Next, `Cc1ccc(C(=O)N(CCCN)[C@@H](c2nc3cc(Cl)ccc3c(=O)n2Cc2ccccc2)C(C)C)cc1`: “active”; `C[C@@H]1CN([C@@H](C)CO)C(=O)c2c(c3ccccc3n2C)-c2ccccc2CO[C@@H]1CN(C)Cc1cccc(F)c1`: “inactive”; `CCCCCCCCC(=O)O`: “inactive”.
Take `C[C@@H]1CN([C@@H](C)CO)C(=O)c2cc(NS(=O)(=O)c3ccc(Cl)cc3)ccc2O[C@@H]1CN(C)Cc1ccc(Oc2ccccc2)cc1`: the cytotoxicity call was “active”.
Next, `C[C@@H]1CN([C@@H](C)CO)C(=O)c2cc(NC(=O)NC3CCCCC3)ccc2O[C@@H](C)CCCCO[C@H]1CN(C)C(=O)c1ccncc1`: “inactive”.
Next, `C[C@@H]1CCCCO[C@H](CN(C)Cc2ccc(Cl)c(Cl)c2)[C@H](C)CN([C@@H](C)CO)C(=O)c2cc(NC(=O)CCC(F)(F)F)ccc2O1`: “inactive”; `C[C@H](CO)N1C[C@H](C)[C@H](CN(C)Cc2ccc(C(F)(F)F)cc2)OCCCC[C@H](C)Oc2ccc(NC(=O)Nc3ccccc3)cc2C1=O`: “inactive”.
Next, `C=CCOC(=O)[C@H]1[C@@H]2C(=O)O[C@@H](c3ccccc3)[C@@H](c3ccccc3)N2[C@@H](c2ccc(OCCOC(=O)[C@H]3C[C@H]4C(=O)N5CCC[C@H]5C(=O)N4[C@H]3c3cccc(OCCO)c3)cc2)[C@]12C(=O)Nc1ccccc12`: “inactive”; `C[C@@H]1CN([C@@H](C)CO)C(=O)Cc2cc(NS(=O)(=O)c3ccc(Cl)cc3)ccc2O[C@H]1CN(C)Cc1ccc(Oc2ccccc2)cc1`: “active”.
Consider `C[C@@H]1CCCCO[C@@H](CN(C)S(=O)(=O)c2cccs2)[C@@H](C)CN([C@H](C)CO)C(=O)c2cc(NC(=O)Nc3ccc4c(c3)OCO4)ccc2O1`, for which the cytotoxicity call was “inactive”.
Turning to `COc1cccc(CNC(=O)c2cc3c(c(-c4cccc(-c5ccc(C#N)cc5)c4)n2)[C@@H](CCO)N([S@](=O)C(C)(C)C)C3)c1`, the cytotoxicity call was “active”.
As for `C[C@H](CO)N1C[C@H](C)[C@H](CN(C)C(=O)Nc2ccc(C(F)(F)F)cc2)Oc2ccc(NC(=O)Nc3ccc(C(F)(F)F)cc3)cc2C1=O`, the cytotoxicity call was “inactive”.
With `Cc1noc(C)c1NC(=O)N(C)C[C@@H]1Oc2c(NS(C)(=O)=O)cccc2C(=O)N([C@H](C)CO)C[C@H]1C`, the cytotoxicity call is “inactive”.
With `C[C@@H]1CN([C@H](C)CO)C(=O)c2cc(NC(=O)CCC(F)(F)F)ccc2O[C@@H]1CN(C)C(=O)Nc1cccc2ccccc12`, the cytotoxicity call is “inactive”.
For the molecule `Cn1c(=O)[nH]c2nnc(-c3ccccn3)nc2c1=O`, the cytotoxicity call was “inactive”.
For `CO[C@H]1/C=C\C=C(/C)C(=O)NC2=CC(=O)C(NCCN(C)C)=C(C[C@@H](C)C[C@H](OC)[C@H](O)[C@@H](C)/C=C(\C)[C@@H]1OC(N)=O)C2=O`, the cytotoxicity call is “active”.
Next, `C[C@@H]1O[C@H]2Oc3c(-c4ccc(O)cc4)oc4cc(O)c(c(O)c4c3=O)-c3cc(ccc3O)/C=C\C(=O)OC[C@H]3O[C@@H](O[C@H]([C@H]1O)[C@H]2O)[C@H](O)[C@@H](O)[C@@H]3O`: “inactive”; `CN1C(=O)c2cc(NC(=O)C3CCOCC3)ccc2OC[C@@H]2O[C@H](CC(=O)NCc3ccc4c(c3)OCO4)CC[C@@H]21`: “inactive”; `Cc1noc(C)c1NC(=O)N(C)C[C@H]1Oc2c(NC(=O)NC(C)C)cccc2C(=O)N([C@@H](C)CO)C[C@H]1C`: “inactive”.
Next, `COc1cc(C=CC(=O)O)cc(OC)c1OC`: “inactive”.
As for `C[C@H](CO)N1C[C@H](C)[C@@H](CN(C)C(=O)Nc2ccc(F)cc2)Oc2ccc(NC(=O)Nc3ccc(C(F)(F)F)cc3)cc2CC1=O`, the cytotoxicity call was “inactive”.
